Only a selection was taken, and hits are over-represented in it overall.
LmPK inh = blocks Leishmania mexicana pyruvate kinase activity. Potency, µM (doses to about 57.5 µM), inactives show at the highest dose activity change, negative = inhibition, most hits filed as inhibitors. purified LmPK, Kinase-Glo ATP luminescence, 1 h. Q27686. 0.37% of 290,000 active. AID 1721; also: potency is read from the fitted curve at half-maximal effect; % is scaled to controls: 0 for no effect and ±100 for the full control effect
Target sequence (Q27686 whole entry, looked up): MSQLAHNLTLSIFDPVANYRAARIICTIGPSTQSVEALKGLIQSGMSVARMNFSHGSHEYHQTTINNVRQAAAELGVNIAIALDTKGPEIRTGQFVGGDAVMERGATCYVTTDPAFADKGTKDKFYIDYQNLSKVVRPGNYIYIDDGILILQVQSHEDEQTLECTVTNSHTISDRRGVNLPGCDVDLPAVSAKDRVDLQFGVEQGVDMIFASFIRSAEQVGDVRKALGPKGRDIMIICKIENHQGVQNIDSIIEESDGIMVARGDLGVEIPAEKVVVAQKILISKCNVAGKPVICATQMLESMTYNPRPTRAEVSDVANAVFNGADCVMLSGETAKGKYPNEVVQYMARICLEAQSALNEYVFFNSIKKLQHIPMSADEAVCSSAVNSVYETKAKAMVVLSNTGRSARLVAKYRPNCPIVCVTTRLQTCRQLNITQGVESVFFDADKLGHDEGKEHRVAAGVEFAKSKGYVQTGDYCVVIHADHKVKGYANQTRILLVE
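Pyruvate kinase activity monitored as ATP production (luciferase luminescence). Conditions: 0.1 nM enzyme, 0.5 mM PEP, 0.1 mM ADP, 1 h, RT; normalized against uninhibited and no-enzyme wells.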
Giardia FBPA inh = blocks Giardia fructose-bisphosphate aldolase activity; 0.71% of 290,000 active; A8B2U2; purified Giardia FBPA; Potency, µM (doses to about 59.6 µM), inactives show at the top dose activity, negative = inhibition, usual class: inhibitors; AID 2451; also: potency is read from the fitted curve at half-maximal effect; % is scaled to controls: 0 for no effect and ±100 for the full control effect; nearly all actives have a fitted effect of over 55% in size
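40 nM FBPA preincubated 10 min at RT with compound (up to 57.5 uM final), then substrate plus GAPDH/TPI/NAD/arsenate coupling and diaphorase/resazurin added. Fluorescence read after 20 min at RT, 525/598 nm.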
Sm TGR block = blocks Schistosoma mansoni thioredoxin glutathione reductase. Q962Y6. purified TGR, DTNB reduction, TNB absorbance 405 nm. Potency, µM (highest dose often 114 µM), for inactives: at the highest dose activity change, negative = inhibition, actives largely listed as inhibitors. 3% of 360,000 active. AID 485364; also: potency is read from the fitted curve at half-maximal effect; % is scaled to controls: 0 for no effect and ±100 for the full control effect; nearly all actives have a fitted effect of over 60% in size
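First, TGR (20 nM dispensed) and NADPH were mixed with compound. Second, a 15 min room-temperature incubation followed. Third, further NADPH and then DTNB were added to start the reaction. Finally, TNB absorbance was monitored kinetically.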
TbPYK inhibitor = blocks Trypanosoma brucei pyruvate kinase; Potency, µM (highest dose often 76.8 µM), inactives show at the top dose activity, negative = inhibition, most hits filed as inhibitors; Q57TT1; TbPYK enzyme, Kinase-Glo Plus ATP luminescence, 45 min; AID 624173; 0.12% of 410,000 active; also: potency is read from the fitted curve at half-maximal effect; % is scaled to controls: 0 for no effect and ±100 for the full control effect; nearly all actives have a fitted effect of over 50% in size
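Activity of T. brucei pyruvate kinase was followed by Kinase-Glo Plus luminescence after the enzyme reacted 45 min at room temperature with 130 uM ADP (final) and substrate. Test compounds were added before ADP at multiple concentrations.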
Shiga inhibitor = Shiga toxin inhibition; Vero cells, Shiga toxin protein synthesis inhibition reporter; inhibition, % at 38.7 µM; 9.2% of 290,000 active; in the data active = inhibition mostly above about 28%, no sharp cut-off; inactive = mostly below about 43%; also: 0% is about no effect
CHX counter = counter-screen for Shiga toxin inhibitors: cycloheximide protein synthesis inhibition | cell reporter, cycloheximide protein synthesis inhibition counterscreen | max response, % | 12% of 300,000 active; in the data active = max response mostly above about 13%, no sharp cut-off; inactive = mostly below about 14%; also: read at 38.3 µM for the half of the compounds with a filed dose; 0% is about no effect
* = called active by the depositor; i = inactive; u = inconclusive; x = no result given; + = active, no number; [ ] = dose if it differs, or a comment. Unless noted, calls follow the shape of the dose curve; as a rule, active = well fitted curve in the direction sought with a large enough effect; inconclusive = small, poorly fitted or top-dose-only effect, or another doubt; inactive = no such curve, though single readings can be large; an effect the other way counts as inactive or inconclusive.

SMILES | LmPK inh | Giardia FBPA inh | Sm TGR block | TbPYK inhibitor | Shiga inhibitor | CHX counter
O=C1c2cc(O)cc(O)c2OC[C@@H]1c1ccc(O)c(O)c1 | x | -15% | x | x | -7 | -4
COc1ccc(NC(=O)CCC(=O)c2cccs2)cc1S(=O)(=O)Nc1ccccc1Cl | 3% | 14% | -7% | -10% | 47* | 12
Cc1cccc(NC(=S)NN2CCOCC2)c1C | 5% | -19% | u | -9% | 15 | 9
CN(C)c1ccc(/C=C2/C(=O)Nc3ccccc32)cc1 | x | -15% | x | x | x | x
O=C1c2cccnc2C(Nc2ccccc2Br)N1Cc1ccco1 (stereo unspecified) | -3% | -4% | 22µM* | -2% | 43 | -1
CCn1nc(C)c(CCN(C)C(=O)Nc2cc(Cl)c(OC)cc2OC)c1C | x | x | 4% | 0% | x | x
Cc1cccc(NC(=O)c2ccc([N+](=O)[O-])o2)n1 | 2% | -13% | -19% | -2% | 33 | 25*
O=C(/C=C/c1ccccc1Cl)Nc1ccccc1 | 14µM* | -10% | 11% | -9% | 60* | 37*
CC(=C\c1ccccc1)/C=C1/SC(=S)N(C(C(=O)O)C(C)C)C1=O (stereo unspecified) | 5% | 8% | 26% | 6% | -2 | -2
COc1ccc(-c2nc3n(c2C)Cc2ccccc2-3)cc1 | -1% | -6% | -4% | 0% | 130* | 39*
CCOC(=O)CNc1ccc2c(c1)OCO2 | -13% | u | 50µM* | -21% | -5 | 15
O=C(NC1CCCCC1)c1ccc(-c2cccc([N+](=O)[O-])c2)o1 | 4% | u | -13% | 0% | 74* | 56*
O=C(NC(=S)NCC1CCCO1)c1ccco1 (stereo unspecified) | 5% | -2% | -18% | -4% | 16 | 16
CN(C(=O)COC(=O)COc1ccc(Cl)cc1)C1CCCCC1 | 1% | -1% | u | 4% | -11 | -4
Cc1ccc(CNC(=O)C2(C)CCN2C(=O)Cc2ccc(C(C)(C)C)cc2)cc1 (stereo unspecified) | x | x | x | 8% | x | x
Cc1cccc(/C=N\NC(=O)c2sccc2-n2cccc2)c1 | 2% | -26% | 24% | -1% | 114* | 65*
O=C(Nc1ccc(N2CCCCCC2)cc1)c1ccc[nH]1 | x | x | -20% | -21% | x | x
Cc1cc2c(c(=O)n1Cc1ccccc1)C1O[C@](c3ccsc3)(Cc3cc(C#N)ccc31)O2 | -8%[11.5 µM] | -6%[12.9 µM] | -16%[22.9 µM] | x | i | -1
Cc1cccc(C)c1NC(=O)CN(C)CC(=O)Nc1cc(Cl)ccc1C#N | -3% | -2% | 0% | 1% | -32 | 0
CCCCNC(=O)Cc1ccc(C)cc1 | 3% | 1% | -9% | -10% | 21 | 0
COc1ccc(-c2cc(-c3ccc(C)cc3)nc3c2COc2ccccc2-3)cc1 | x | x | -1% | -1% | x | x
Cc1c(NC(=O)c2cc3ccccc3o2)cccc1-c1nc2ccccc2o1 | x | x | 0% | 1% | x | x
CCOC(=O)C1CCN(C(=O)C(=O)N2CCC(C(=O)OCC)CC2)CC1 | -5% | 3% | 0% | 1% | 7 | -2
O=C(c1ccccc1)c1ccc(OCCCN2CCCC2)cc1 | -7% | -13% | -2% | 9% | 44* | 28*
COCC(=O)N1CCC[C@@]2(CCN(C(=O)Nc3ccccc3)C2)C1 | x | 1% | x | -8% | x | x
SMILES | LmPK inh | Giardia FBPA inh | Sm TGR block | TbPYK inhibitor | Shiga inhibitor | CHX counter
COc1ccc(-c2csc(CCn3nc(C)cc3C)n2)cc1OC | 0% | -1% | 2% | 4% | -3 | 15
Cc1cccc(CN2CCc3c([nH]c4ccccc34)C2C(C)(C)C)n1 (stereo unspecified) | 0% | -24% | 16µM* | -12% | -17 | -2
O=C(CN1CCN(c2ncccn2)CC1)N1CCc2ccccc21 | -2% | 3% | 3% | 6% | -4 | -4
Cc1ccc(CSCc2nc3ccccc3[nH]2)cc1 | -5% | 7% | 6% | -7% | 66* | 39*
COC(=O)c1ccc(N2C(c3cc(OC)cc(OC)c3)=Cc3ccc(-c4cccnc4)cc3C2CC(=O)C2CC2)cc1 (stereo unspecified) | x | x | x | -1% | x | x
O=C(c1ccc2ccccc2n1)N1CCN(c2ccccc2O)CC1 | -3% | -22% | -19% | -4% | 88* | 52*
CCCCc1ccc(NC(=O)CN2C(=O)C3CCCCC3C2=O)cc1 (stereo unspecified) | x | x | -3% | -1% | x | x
CC1CCN(C(=O)Cn2nnc(-c3ccccc3)n2)CC1 | -8% | 8% | -2% | -12% | 83* | 30*
COCCNc1cc(-c2ccccc2C(F)(F)F)ncn1 | x | -6% | x | x | x | x
CCCCS(=O)(=O)/C=C\C1C2C=CC(C2)C1S(=O)(=O)CCCC (stereo unspecified) | 4% | 7% | 2% | -1% | 11 | -2
COCCn1c(C)cc(C(=O)COC(=O)c2ccc(S(=O)(=O)N(C)C)cc2)c1C | x | x | x | 4% | x | x
C/C(Cn1cnc([N+](=O)[O-])n1)=N/NC(=O)COc1ccccc1Cl | 2% | -21% | -2% | -2% | 9 | 7
Cc1nn(-c2ccc3ccccc3c2)c(=O)c2ccccc12 | -1% | -3% | 24% | -6% | 115* | 51*
CCNC(=O)C1(C)CCN(C(=O)c2cc(F)ccc2C)C1 (stereo unspecified) | x | x | x | -6% | x | x
Cc1cc2nn(-c3ccccc3)nc2cc1NC(=O)c1cccs1 | 0% | 4% | 0% | -1% | + | 22*
O=C(c1cc(COc2ccccc2)on1)N1CCCC(OCc2cccnc2)C1 (stereo unspecified) | 1% | 1% | -20% | -8% | 7 | 8
Cc1cc[n+](-c2[nH]c(=O)sc2/C=N/N=C(\[O-])c2ccccc2)cc1C | 1% | -10% | 8% | 1% | 74* | 39*
Cc1ccc(NC(=S)N/N=C/c2c(C)[nH]c3ccccc23)cc1 | -4% | -3% | x | -1% | 80* | 23*
O=C1C(C=NCc2ccco2)=C(O)c2ccccc21 | -25% | -7% | u | 0% | 79* | 25*
C/C(=N\Nc1nc2ccccc2s1)c1ccc(Br)s1 | 3% | -15% | 6% | 2% | 41* | 19*
CN(C)C=Nc1ccc2nn(-c3ccccc3)nc2c1 | -7% | -14% | 6% | 4% | 93* | 43*
CCOC(=O)N1CCN(C(=O)CNC(=O)c2nn(-c3ccc(OC)cc3)c(=O)c3ccccc23)CC1 | 2% | 3% | -25% | -7% | 21 | 18*
c1cc2c(cnc3cscc32)s1 | -9% | -15% | -28% | 1% | 19 | 16*
CCc1c(C(=O)Nc2ccc(OC)cc2)[nH]c(C)c1C(C)=O | 4% | -7% | -1% | 1% | 29* | 21*
COc1ccc2nc(NC(=S)N(C)C)sc2c1 | -25% | 30% | -4% | -25% | 68* | 47*
Cc1ccc(C)c(NC(=S)NNC(=O)c2csc(C(C)C)c2)c1 | -4% | 4% | -2% | -1% | 28 | 18*
Cc1ccc(NC2CCCN(C(=O)CCn3nccc3C)C2)cc1C (stereo unspecified) | -11% | x | -29% | 34% | 33 | 13
Cc1ccc(/C=N/Nc2cc(C)nc(NCc3ccccc3)n2)cc1 | 4% | -6% | 13% | -2% | 29 | 19*
CC(=O)NC1CC2CCCC(C1)N2C(=O)Nc1ccc(Cl)cc1 (stereo unspecified) | x | x | x | -3% | x | x
COc1ccc(N2C(=O)CC(N3CCC(O)(c4ccc(Cl)cc4)CC3)C2=O)cc1 (stereo unspecified) | 3% | 3% | 50µM* | -5% | -5 | -3
